Here are results for eleven compounds from PubChem BioAssay (NCI).

This assay relates to HL-60(TB) leukemia. Put plainly: NCI-60 one-dose screen, 48 h (100 = growth as untreated, 0 = no growth, -100 = all killed). The settings on record: 10 µM unless noted.

SMILES strings stand for the structures. This is part of a sample that, as a whole, favours compounds with a hit. Of some 83,000 tested, about 20% had one in any assay.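 The test compound was applied at a single concentration to cells in 96-well plates for 48 hours, and percent growth was recorded.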 Values without a mark were called inactive. Active and inactive are the calls of the source. Rule for the calls: active = growth percent below 10; inactive = the rest.

Regarding `CCCNCC(=O)Nc1ccc(C(=O)OC(C)(C)CC)cc1`, the growth is 89.8%.

With `C=C1SC(=Nc2c(C)cccc2C)N(c2nc(Cl)nc(Cl)n2)C12CCCCC2`, the growth is 100%.

As for `COc1ccc(/C=C2\CCC/C(=C\c3ccc(OC)c(OC)c3)C2=O)cc1OC`, the growth was 3.46% (active).

Regarding `CCCCc1ccc(C(N)=O)nc1`, the growth was 88.2%.

With `Cc1cc(=NO)cc(C)n1O`, the growth is 81.6%.

Regarding `O=C(O)C1CN(c2cccc(Cl)c2)N(c2cccc(Cl)c2)C1=O` (stereo unspecified), the growth was 95.3%.

`c1nc2ccc(-c3cc4ccc5[nH]ncc5c4c4c3CCCC4)cc2[nH]1`: the growth was 30.9%.

For `COc1cc(/C=C/c2cc(O)c(C(C)=O)c(O)c2)cc2c1O[C@]1(C)CC[C@@H](O)C(C)(C)[C@H]1C2`, the growth was 28.1%.

`C[C@@H]1O[C@@H](O[C@H]2[C@@H](OC(=O)[C@]34CCC(C)(C)C[C@H]3C3=CC[C@@H]5[C@@]6(C)C[C@H](O)[C@H](O[C@@H]7O[C@H](CO)[C@@H](O)[C@H](O)[C@H]7O)[C@@](C)(CO)[C@@H]6CC[C@@]5(C)[C@]3(C)C[C@H]4O)OC[C@@H](O)[C@@H]2O)[C@H](O)[C@H](O[C@@H]2OC[C@@H](O)[C@H](O[C@@H]3OC[C@](O)(CO)[C@H]3O[C@@H]3OC[C@@H](O)[C@H](O)[C@H]3O)[C@H]2O)[C@H]1O[C@@H]1OC[C@](O)(CO)[C@H]1O`: the growth is 21.4%.

With `Nc1cc(O)cc2cccnc12`, the growth was 98.5%.

For `Nc1nc(Nc2ccccc2)c2ncn(Cc3ccc4c(c3)OCO4)c2n1`, the growth was 25.1%.
